Measurements reported in PubChem BioAssay (EPA / NIEHS).
Inconclusive results are not listed. Calls of active or inactive are those of the source. How the source made its calls, unless noted: active means hit-call score of the fitted dose curve at least 0.9, where 1 is the maximum; inconclusive means response in the unintended direction; inactive means score below 0.9.

Key:
[1] = target: Retinoic acid receptor alpha (Homo sapiens) (UniProt P10276); test: ATG_DR5_RAR_CIS: Attagene CIS-FACTORIAL HepG2 Assay for human Retinoic Acid Receptor Alpha (RARE), DR5 submotif (AID 2282934; active means hit-call score of the fitted dose curve at least 0.9, where 1 is the maximum; inactive means score below 0.9); settings: HepG2 Attagene cis-factorial RARE DR5 reporter, mRNA; actives raise or lower the signal
Chain of Retinoic acid receptor alpha (Homo sapiens) (P10276 whole entry, looked up): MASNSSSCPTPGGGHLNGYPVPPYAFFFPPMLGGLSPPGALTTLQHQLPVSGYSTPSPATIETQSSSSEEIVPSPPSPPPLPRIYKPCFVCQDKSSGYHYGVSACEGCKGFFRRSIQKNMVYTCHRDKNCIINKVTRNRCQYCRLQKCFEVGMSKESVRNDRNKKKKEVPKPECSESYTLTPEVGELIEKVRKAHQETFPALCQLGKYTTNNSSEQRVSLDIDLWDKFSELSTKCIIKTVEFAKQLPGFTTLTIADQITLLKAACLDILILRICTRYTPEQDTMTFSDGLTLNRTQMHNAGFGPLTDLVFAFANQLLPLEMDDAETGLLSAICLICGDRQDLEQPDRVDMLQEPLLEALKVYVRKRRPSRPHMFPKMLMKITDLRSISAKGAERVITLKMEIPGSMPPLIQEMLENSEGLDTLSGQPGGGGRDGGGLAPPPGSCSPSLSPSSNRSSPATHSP
Procedure, shortened: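 HepG2 cells transiently transfected with multiplexed reporter units under cis (DR5 RARE) promoters, so endogenous transcription factor activity is measured. After 24 h compound exposure, reporter mRNA is quantified by RT-PCR with fluorescent labelling and capillary electrophoresis; bidirectional fitting versus DMSO.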

[2] = target: Bile acid receptor (Homo sapiens) (UniProt Q96RI1); test: ATG_IR1_CIS: Attagene CIS-FACTORIAL HepG2 Assay for human Nuclear Receptor Subfamily 1 Group H Member 4 (NR1H4), IR1 submotif (AID 2282946; active means hit-call score of the fitted dose curve at least 0.9, where 1 is the maximum; inactive means score below 0.9); settings: IR1 reporter transcription, actives raise or lower the signal
Chain of Bile acid receptor (Homo sapiens) (Q96RI1 whole entry, looked up): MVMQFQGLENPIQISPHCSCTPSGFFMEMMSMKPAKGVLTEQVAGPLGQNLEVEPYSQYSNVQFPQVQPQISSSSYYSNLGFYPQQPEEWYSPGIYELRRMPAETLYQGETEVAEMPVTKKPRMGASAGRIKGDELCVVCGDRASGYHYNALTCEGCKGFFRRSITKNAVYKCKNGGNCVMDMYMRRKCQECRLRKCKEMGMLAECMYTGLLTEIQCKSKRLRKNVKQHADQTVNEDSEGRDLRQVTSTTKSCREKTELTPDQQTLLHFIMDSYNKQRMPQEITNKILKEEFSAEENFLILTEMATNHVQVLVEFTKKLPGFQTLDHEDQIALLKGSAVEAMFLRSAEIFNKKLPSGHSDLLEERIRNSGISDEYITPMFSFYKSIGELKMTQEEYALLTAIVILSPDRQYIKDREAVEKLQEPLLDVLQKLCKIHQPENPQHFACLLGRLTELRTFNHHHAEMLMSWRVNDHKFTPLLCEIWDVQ
Procedure, shortened: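 Transient MRTU transfection, HepG2; 24 h dosing; RNA → RT-PCR → 6-FAM primer extension → HpaI digest → capillary electrophoresis fluorescence. Gain/loss of signal fitted relative to DMSO.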

[3] = target: Nuclear receptor subfamily 1 group I member 3 (Homo sapiens) (UniProt Q14994); test: ATG_CAR_TRANS: Attagene TRANS-FACTORIAL HepG2 Assay for human Constitutive Androstane Receptor (CAR) (AID 2282969); settings: HepG2 Attagene TRANS-FACTORIAL CAR reporter;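 further: activators raise reporter mRNA above DMSO so AC50 marks induction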
Chain of Nuclear receptor subfamily 1 group I member 3 (Homo sapiens) (Q14994 whole entry, looked up, the tested form may be a part): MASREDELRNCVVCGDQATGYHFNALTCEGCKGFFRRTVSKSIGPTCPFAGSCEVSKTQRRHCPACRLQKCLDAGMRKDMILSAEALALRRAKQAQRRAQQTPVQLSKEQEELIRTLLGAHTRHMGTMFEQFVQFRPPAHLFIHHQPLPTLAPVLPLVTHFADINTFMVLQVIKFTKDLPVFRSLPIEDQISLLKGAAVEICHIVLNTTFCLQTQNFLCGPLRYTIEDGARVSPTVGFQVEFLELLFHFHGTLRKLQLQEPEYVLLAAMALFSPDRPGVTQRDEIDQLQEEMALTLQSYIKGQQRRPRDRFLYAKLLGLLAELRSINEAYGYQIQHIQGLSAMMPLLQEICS
Procedure, shortened: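 HepG2 cells transiently transfected with multiplexed GAL4-UAS reporter units expressing chimeric NR-Gal4 proteins; compound exposure 24 h. Reporter mRNA measured by RT-PCR, 6-FAM labelling, HpaI digestion and capillary electrophoresis; gain-of-signal fitted against DMSO baseline.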

[4] = ATG_M_19_TRANS: Attagene TRANS-FACTORIAL HepG2 Assay for M19 Transcription Factor (Internal Marker) (AID 2282974); settings: HepG2 Attagene TRANS-FACTORIAL M19 internal marker reporter
Procedure, shortened: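 HepG2 cells transiently transfected with multiple GAL4-UAS reporter transcription units were exposed to chemicals for 24 h. Reporter mRNA was read by RT-PCR, 6-FAM primer extension, HpaI digestion and capillary electrophoresis; gain of signal fitted relative to DMSO.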

[5] = target: Oxysterols receptor LXR-alpha (Homo sapiens) (UniProt Q13133); test: ATG_LXRa_TRANS: Attagene TRANS-FACTORIAL HepG2 Assay for human Liver X Receptor alpha (LXRa) (AID 2282980); settings: HepG2 Attagene TRANS reporter, LXRa transactivation
Chain of Oxysterols receptor LXR-alpha (Homo sapiens) (Q13133 whole entry, looked up, the tested form may be a part): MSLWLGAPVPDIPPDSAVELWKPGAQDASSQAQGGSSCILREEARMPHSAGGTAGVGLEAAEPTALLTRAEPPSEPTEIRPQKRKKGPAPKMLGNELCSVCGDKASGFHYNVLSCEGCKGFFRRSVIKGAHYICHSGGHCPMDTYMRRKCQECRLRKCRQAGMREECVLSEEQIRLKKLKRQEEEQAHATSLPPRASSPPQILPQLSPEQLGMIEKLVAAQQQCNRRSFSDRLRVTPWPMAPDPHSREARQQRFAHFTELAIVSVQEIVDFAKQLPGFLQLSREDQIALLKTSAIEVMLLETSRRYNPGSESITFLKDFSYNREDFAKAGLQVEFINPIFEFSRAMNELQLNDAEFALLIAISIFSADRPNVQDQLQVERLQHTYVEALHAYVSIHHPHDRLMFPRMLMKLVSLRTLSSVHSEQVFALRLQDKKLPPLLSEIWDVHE
Procedure, shortened: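 Read-out: reporter transcript levels by RT-PCR plus capillary electrophoresis, fluorescence intensity. Transiently transfected HepG2, exogenous NR-GAL4 chimera, GAL4-UAS reporters; 24 h compound exposure. Activity = increase over DMSO negative control.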

[6] = target: Oxysterols receptor LXR-beta (Homo sapiens) (UniProt P55055); test: ATG_LXRb_TRANS: Attagene TRANS-FACTORIAL HepG2 Assay for human Liver X Receptor beta (LXRb) (AID 2282981); settings: HepG2 Attagene TRANS GAL4-LXRb reporter, mRNA
Chain of Oxysterols receptor LXR-beta (Homo sapiens) (P55055 whole entry, looked up, the tested form may be a part): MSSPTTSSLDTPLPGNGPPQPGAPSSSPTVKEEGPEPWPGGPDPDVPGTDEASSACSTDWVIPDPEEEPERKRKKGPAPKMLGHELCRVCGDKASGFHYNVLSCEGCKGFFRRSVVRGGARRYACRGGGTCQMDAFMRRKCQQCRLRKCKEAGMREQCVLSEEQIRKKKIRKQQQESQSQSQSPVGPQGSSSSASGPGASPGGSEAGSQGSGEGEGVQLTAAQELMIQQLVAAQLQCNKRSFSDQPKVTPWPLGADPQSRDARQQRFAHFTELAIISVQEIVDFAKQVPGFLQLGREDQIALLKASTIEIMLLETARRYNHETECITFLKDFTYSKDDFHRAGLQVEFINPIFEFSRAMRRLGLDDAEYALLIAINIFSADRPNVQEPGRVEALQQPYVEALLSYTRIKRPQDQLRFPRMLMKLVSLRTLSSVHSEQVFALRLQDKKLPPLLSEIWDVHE
Procedure, shortened: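 In this TRANS format, exogenous chimeric NR-Gal4 protein activity, not endogenous factors, drives reporter expression in transfected human HepG2 cells. Exposure lasted 24 h; reporter mRNA was read by fluorescent capillary electrophoresis.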

[7] = ATG_M_32_TRANS: Attagene TRANS-FACTORIAL HepG2 Assay for M32 Transcription Factor (Internal Marker) (AID 2282984); settings: HepG2 Attagene TRANS M32 internal marker reporter;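 further: transcript level of a background control reporter unit measured by RT-PCR and capillary electrophoresis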
Procedure, shortened: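 Human hepatoma HepG2, transient MRTU transfection, 24 h treatment. RNA → RT-PCR → fluorescent primer extension → HpaI digest (2 h, 37 C) → CE. Positive-direction fit vs DMSO.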

[8] = target: human RAR-related Orphan Receptor beta (RORb), RORB (gene 6096) (UniProt Q92753); test: ATG_RORb_TRANS: Attagene TRANS-FACTORIAL HepG2 Assay for human RAR-related Orphan Receptor beta (RORb) (AID 2283010)
Chain of human RAR-related Orphan Receptor beta (RORb), RORB (gene 6096) (Q92753 whole entry, looked up, the tested form may be a part): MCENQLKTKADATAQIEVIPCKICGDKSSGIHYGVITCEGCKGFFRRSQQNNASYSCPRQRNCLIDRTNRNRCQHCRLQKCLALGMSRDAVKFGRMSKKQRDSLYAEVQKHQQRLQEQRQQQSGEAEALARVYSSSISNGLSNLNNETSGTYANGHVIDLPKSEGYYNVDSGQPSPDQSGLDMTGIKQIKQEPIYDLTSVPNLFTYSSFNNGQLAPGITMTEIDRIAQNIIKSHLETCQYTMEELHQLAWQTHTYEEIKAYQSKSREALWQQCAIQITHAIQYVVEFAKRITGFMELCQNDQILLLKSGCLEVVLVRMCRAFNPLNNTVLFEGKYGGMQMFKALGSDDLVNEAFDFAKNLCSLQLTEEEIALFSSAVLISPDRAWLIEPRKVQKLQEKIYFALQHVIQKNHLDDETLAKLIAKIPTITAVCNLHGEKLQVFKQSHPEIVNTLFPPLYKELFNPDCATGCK
Procedure, shortened: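 HepG2 cells transiently transfected with GAL4-UAS reporter units expressing chimeric NR-Gal4 protein; reporter mRNA measured 24 h after dosing by RT-PCR, 6-FAM labelling and capillary electrophoresis. Gain-of-signal fitted relative to DMSO baseline.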

[9] = target: human RAR-related Orphan Receptor gamma (RORg), RORC (gene 6097) (UniProt P51449); test: ATG_RORg_TRANS: Attagene TRANS-FACTORIAL HepG2 Assay for human RAR-related Orphan Receptor gamma (RORg) (AID 2283011)
Chain of human RAR-related Orphan Receptor gamma (RORg), RORC (gene 6097) (P51449 whole entry, looked up, the tested form may be a part): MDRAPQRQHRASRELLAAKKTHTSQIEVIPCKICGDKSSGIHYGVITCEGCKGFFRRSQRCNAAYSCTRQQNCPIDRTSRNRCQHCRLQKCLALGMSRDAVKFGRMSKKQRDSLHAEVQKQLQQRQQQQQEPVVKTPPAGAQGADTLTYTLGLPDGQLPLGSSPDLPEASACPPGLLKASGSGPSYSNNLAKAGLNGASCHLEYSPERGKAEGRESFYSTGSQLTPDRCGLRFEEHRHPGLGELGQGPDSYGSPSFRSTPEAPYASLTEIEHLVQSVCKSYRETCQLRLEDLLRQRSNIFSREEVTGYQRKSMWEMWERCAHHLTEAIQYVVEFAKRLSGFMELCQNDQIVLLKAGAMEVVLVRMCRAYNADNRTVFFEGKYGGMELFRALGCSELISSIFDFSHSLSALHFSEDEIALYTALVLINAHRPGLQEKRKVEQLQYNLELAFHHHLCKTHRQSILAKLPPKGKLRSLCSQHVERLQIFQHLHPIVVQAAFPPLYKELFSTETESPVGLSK
Procedure, shortened: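 Transient MRTU transfection of HepG2 (TRANS format, exogenous NR-Gal4 chimera). 24 h dosing. Total RNA → oligo(dT) RT → PCR → 6-FAM labelling → HpaI cut → CE. Gain vs DMSO.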

[10] = target: human Thyroid Receptor alpha (THRa1), THRA (gene 7067) (UniProt P10827); test: ATG_THRa1_TRANS: Attagene TRANS-FACTORIAL HepG2 Assay for human Thyroid Receptor alpha (THRa1) (AID 2283014)
Chain of human Thyroid Receptor alpha (THRa1), THRA (gene 7067) (P10827 whole entry, looked up, the tested form may be a part): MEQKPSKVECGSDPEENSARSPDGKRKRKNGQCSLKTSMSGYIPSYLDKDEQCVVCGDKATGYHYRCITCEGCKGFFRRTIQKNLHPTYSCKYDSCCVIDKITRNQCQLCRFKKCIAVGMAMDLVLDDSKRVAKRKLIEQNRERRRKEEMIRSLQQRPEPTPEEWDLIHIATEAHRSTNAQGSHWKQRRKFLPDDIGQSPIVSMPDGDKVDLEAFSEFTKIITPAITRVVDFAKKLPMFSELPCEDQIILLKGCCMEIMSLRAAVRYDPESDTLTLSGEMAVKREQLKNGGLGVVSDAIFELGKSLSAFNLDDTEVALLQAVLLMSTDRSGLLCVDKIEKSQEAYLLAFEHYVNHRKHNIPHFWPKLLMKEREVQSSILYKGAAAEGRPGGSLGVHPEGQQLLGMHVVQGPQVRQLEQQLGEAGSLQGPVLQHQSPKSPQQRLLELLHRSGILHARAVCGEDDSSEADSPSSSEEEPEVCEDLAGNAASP
Procedure, shortened: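 Transient HepG2 transfection, NR-Gal4 chimera driving GAL4-UAS reporters; 24 h compound exposure; total RNA, oligo(dT) RT, PCR, fluorescent primer extension, capillary electrophoresis. Upward direction vs DMSO control.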

[11] = TOX21_p53_BLA_p2_viability: Viability Assessment in the Tox21 HCT-116 p53 Agonism Beta-lactamase Assay, Phase 2 (AID 2283591);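 further: compound exposure lasted 16 h at 37 °C; actives lower the ATP signal meaning cytotoxicity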
Procedure, shortened: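 HCT-116 p53-bla cells (4000/well) rested 5 h at 37C, then received compounds in DMSO (217-fold dilution) for 16 h at 37C, 5% CO2. After the CCF4 read, CellTiter-Glo was added; ATP luminescence was read after 30 min at room temperature.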

[12] = TOX21_p53_BLA_p4_viability: Viability Assessment in the Tox21 HCT-116 p53 Agonism Beta-lactamase Assay, Phase 4 (AID 2283597);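 further: hits lower the luminescence signal meaning cytotoxicity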
Procedure, shortened: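 We seeded HCT116 p53 reporter cells at 4000/well and waited 5 h. We then added compounds in DMSO at a 217-fold dilution and incubated for 16 h. Viability was read as CellTiter-Glo luminescence after 30 min at RT.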

[13] = ACEA_ER_AUC_viability: ACEA Biosciences xCELLigence Real-Time Cell Analysis on Estrogen Receptor Agonism for Viability (AID 2283782);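 further: continuous compound exposure with impedance area under curve over 80 h; hit means loss of impedance signal meaning reduced cell growth or viability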
Procedure, shortened: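 T-47D human breast cells in phenol red-free RPMI1640 with 10% charcoal-stripped FBS were dosed with an 8-point 1:4 dilution series from 100 uM top final concentration, in duplicate. Impedance-based growth was followed for 80 h; AUC analysed versus DMSO.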

[14] = ATG_GAL4_TRANS: Attagene TRANS-FACTORIAL HepG2 Assay for GAL4 (Internal Marker) (AID 2282976); settings: HepG2 Attagene TRANS GAL4 internal marker reporter
Procedure, shortened: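 RT-PCR/capillary electrophoresis readout of reporter mRNA. HepG2, transient MRTU transfection (GAL4-UAS reporters), 24 h compound exposure. Background-control endpoint, positive direction vs DMSO baseline.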

[15] = TOX21_p53_BLA_p3_viability: Viability Assessment in the Tox21 HCT-116 p53 Agonism Beta-lactamase Assay, Phase 3 (AID 2283593);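 further: cells exposed to compound for 16 h before reading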
Procedure, shortened: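 HCT-116 cells (4000/well) rested 5 h at 37C, then got DMSO compounds by pin tool (217-fold dilution) for 16 h at 37C, 5% CO2. After the bla read, CellTiter-Glo was added and luminescence read at 30 min, room temperature.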

[16] = ATG_PPRE_CIS: Attagene CIS-FACTORIAL HepG2 Assay for human Peroxisome Proliferator-activated Response Element (PPRE) (AID 2282958; active means hit-call score of the fitted dose curve at least 0.9, where 1 is the maximum; inactive means score below 0.9); settings: HepG2 PPRE cis-element reporter, Attagene transcription factor profiling; actives raise or lower the signal
Procedure, shortened: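 HepG2 cells transiently transfected with multiplexed cis-element reporter units measure endogenous transcription factor activity. After 24 h compound exposure, reporter mRNA is quantified by RT-PCR, 6-FAM labeling, HpaI digestion and capillary electrophoresis; bidirectional fits are made against DMSO baseline.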

[17] = target: Nuclear receptor subfamily 4 group A member 2 (Homo sapiens) (UniProt P43354); test: ATG_NURR1_TRANS: Attagene TRANS-FACTORIAL HepG2 Assay for human Nuclear Receptor Related Protein 1 (NURR1) (AID 2282985); settings: HepG2 Attagene TRANS reporter, mRNA readout
Chain of Nuclear receptor subfamily 4 group A member 2 (Homo sapiens) (P43354 whole entry, looked up): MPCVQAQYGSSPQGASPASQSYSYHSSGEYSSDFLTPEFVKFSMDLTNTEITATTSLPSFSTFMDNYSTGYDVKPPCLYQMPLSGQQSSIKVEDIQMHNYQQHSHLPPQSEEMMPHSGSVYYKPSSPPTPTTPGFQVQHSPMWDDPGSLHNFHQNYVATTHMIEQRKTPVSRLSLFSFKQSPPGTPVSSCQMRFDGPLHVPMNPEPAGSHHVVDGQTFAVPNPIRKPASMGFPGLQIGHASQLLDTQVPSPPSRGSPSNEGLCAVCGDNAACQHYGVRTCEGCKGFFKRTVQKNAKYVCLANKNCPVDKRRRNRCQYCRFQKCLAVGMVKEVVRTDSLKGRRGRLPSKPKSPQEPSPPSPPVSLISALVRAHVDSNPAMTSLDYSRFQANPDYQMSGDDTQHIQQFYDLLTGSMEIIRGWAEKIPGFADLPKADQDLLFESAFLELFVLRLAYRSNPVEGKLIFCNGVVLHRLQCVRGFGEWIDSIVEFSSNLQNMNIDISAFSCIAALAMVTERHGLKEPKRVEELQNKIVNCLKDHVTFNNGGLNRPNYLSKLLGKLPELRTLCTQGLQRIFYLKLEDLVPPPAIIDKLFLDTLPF
Procedure, shortened: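 After 24 h chemical dosing, total RNA from transiently transfected HepG2 cells was reverse-transcribed and reporter cDNA PCR-amplified, FAM-labelled and analysed by capillary electrophoresis. Activity fitted in positive direction, DMSO as negative control.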

[18] = target: human Peroxisome Proliferator-activated Receptor delta (PPARd), PPARD (gene 5467) (UniProt Q03181); test: ATG_PPARd_TRANS: Attagene TRANS-FACTORIAL HepG2 Assay for human Peroxisome Proliferator-activated Receptor delta (PPARd) (AID 2283002)
Chain of human Peroxisome Proliferator-activated Receptor delta (PPARd), PPARD (gene 5467) (Q03181 whole entry, looked up, the tested form may be a part): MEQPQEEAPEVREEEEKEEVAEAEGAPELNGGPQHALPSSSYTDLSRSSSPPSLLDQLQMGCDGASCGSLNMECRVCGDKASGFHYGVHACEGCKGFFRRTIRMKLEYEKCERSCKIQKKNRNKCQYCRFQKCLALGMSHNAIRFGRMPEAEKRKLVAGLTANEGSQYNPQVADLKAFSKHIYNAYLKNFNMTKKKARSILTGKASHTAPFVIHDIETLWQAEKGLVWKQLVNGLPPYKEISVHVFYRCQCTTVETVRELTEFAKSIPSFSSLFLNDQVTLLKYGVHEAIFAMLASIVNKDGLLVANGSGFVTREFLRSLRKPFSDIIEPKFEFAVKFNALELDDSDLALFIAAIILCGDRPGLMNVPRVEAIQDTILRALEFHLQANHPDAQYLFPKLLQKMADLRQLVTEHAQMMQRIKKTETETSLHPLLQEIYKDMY
Procedure, shortened: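 HepG2 cells transiently transfected with multiplexed GAL4-UAS reporter units and exogenous chimeric NR-Gal4 proteins; 24 h compound exposure. Reporter mRNA measured by RT-PCR, 6-FAM labelling, HpaI digestion and capillary electrophoresis; gain of signal versus DMSO.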

[19] = CCTE_Harrill_HTTr_Viability_MCF7: CCTE's 6-hour Cell Viability Assessment for the High-Throughput Transcriptomics (HTTr) Platform, in MCF-7 cells cultured in DMEM + 10% fetal bovine serum, Harrill Lab (AID 2284010; active means hit-call score of the fitted dose curve at least 0.9, where 1 is the maximum; inactive means score below 0.9)
Procedure, shortened: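 MCF-7 cells in DMEM + 10% FBS, 384-well, exposed 6 h to an eight-point dilution series. Membrane integrity scored by high-content imaging of propidium iodide exclusion; bidirectional fit versus DMSO.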

[20] = CCTE_Harrill_HTTr_Apoptosis_MCF7: CCTE's 6-hour Apoptosis Assessment for the High-Throughput Transcriptomics (HTTr) Platform, in MCF-7 cells cultured in DMEM + 10% fetal bovine serum, Harrill Lab (AID 2284011; active means hit-call score of the fitted dose curve at least 0.9, where 1 is the maximum; inactive means score below 0.9)
Procedure, shortened: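 Read-out: CellEvent Caspase 3/7 Green signal by high content imaging, gain-of-signal indicating apoptosis. MCF-7 cells, DMEM + 10% FBS, eight-point dilution series, 6 h exposure. Curves fitted bidirectionally relative to DMSO negative control.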

Measured: AC50

CC(O)CN(CC(C)O)CC(C)O (configuration not stated)
inactive: [1] | [2] | [3] | [4] | [5] | [6] | [7] | [8] | [9] | [10] | [11] | [12] | [13]

CCCC=NO
inactive: [2] | [3] | [4] | [14] | [5] | [6] | [7] | [8] | [9] | [10] | [11] | [15] | [12] | [13]

CC(=O)/C=C/c1ccccc1
active: [13] 85.1 µM
inactive: [16] | [3] | [6] | [7] | [17] | [18] | [8]

C=CCO
inactive: [4] | [7] | [18] | [15]

C=COCCCl
inactive: [2] | [4] | [14] | [5] | [7] | [8] | [9] | [10] | [13] | [19] | [20]

C=C(Cl)Cl
inactive: [1] | [16] | [3] | [14] | [5] | [6] | [17] | [18] | [9] | [11] | [12]

Cc1ccc(N(SC(F)(Cl)Cl)S(=O)(=O)N(C)C)cc1
active: [12] 87.1 µM
inactive: [1] | [2] | [5] | [17] | [18] | [10] | [11] | [19] | [20]

O=CNC(N1CCN(C(NC=O)C(Cl)(Cl)Cl)CC1)C(Cl)(Cl)Cl (configuration not stated)
inactive: [14] | [5] | [6] | [7] | [17] | [18] | [10] | [12] | [13] | [19] | [20]

N#CC(c1ccccc1)c1ccccc1
inactive: [1] | [2] | [16] | [3] | [14] | [17] | [18] | [8] | [10] | [11] | [15] | [12]

CSc1nc(N=[N+]=[N-])nc(NC(C)C)n1
inactive: [16] | [4] | [5] | [6] | [7] | [18] | [10] | [15] | [12]

COc1cc(OC)nc(Oc2cccc(Oc3nc(OC)cc(OC)n3)c2C(=O)O)n1
inactive: [2] | [16] | [3] | [4] | [14] | [5] | [6] | [17] | [18] | [8] | [11] | [13] | [19] | [20]
